Assay results as given in PubChem BioAssay (NCATS).
Values joined by “and” are separate entries in the source; they are usually repeats but may differ in a detail not shown here. Equal entries are not always repeated. Results filed as inconclusive are left out. Active and inactive are the calls of the source. Unless noted, calls follow the shape of the dose curve; as a rule, active = well fitted curve in the direction sought with a large enough effect; inconclusive = small, poorly fitted or top-dose-only effect, or another doubt; inactive = no such curve, though single readings can be large; an effect the other way counts as inactive or inconclusive.

Key:
[1] = Cell Viability - SK-N-SH (AID 435; calls by dose curve;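 also: potency is read from the fitted curve at half-maximal effect; compound exposure lasted 40 h at 37 °C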); conditions: SK-N-SH neuroblastoma cell viability qHTS
Summary of the method: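 SK-N-SH human neuroblastoma cells (1500/well) were exposed to compounds in complete medium for 40 h at 37 °C, and intracellular ATP was then measured by CellTiter-Glo luminescence. AC50 was taken from Hill fits, normalized to DMSO and 100 uM tamoxifen.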

[2] = Cell Viability - Renal Proximal Tubule (AID 545); conditions: renal proximal tubule cells viability; series mostly up to 91.7 µM; also: nearly all actives have a fitted effect of over 40% in size
Summary of the method: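 Primary rat renal proximal tubule cells (1000/well) were treated with compounds for 40 hr at 37 °C in complete medium. Intracellular ATP was measured by CellTiter-Glo luminescence, and AC50 values came from Hill-equation fits of concentration-response data.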

[3] = Cellular Toxicity (caspase-3) Jurkat (AID 655); conditions: Jurkat caspase-3 activation, luminescence; caspase-3 activation: at 92.2 µM (top of the series), DMSO = 0%, tamoxifen = 100%;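 also: cells exposed to compound for 16 h at 37 °C before reading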
Summary of the method: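 Jurkat cells (5000/well) in complete medium were treated with compounds for 16 hr at 37 °C, then Caspase-Glo 3/7 luminescence was read after 20 min at room temperature. Data normalized to DMSO (basal) and 100 uM tamoxifen (100%); AC50 from Hill fit.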

[4] = Cellular Toxicity (caspase-3) SHSY5Y (AID 657); conditions: SH-SY5Y caspase-3 activation, DMSO zero, 10 µM staurosporine = 100%; series mostly up to 91.7 µM
Summary of the method: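 SH-SY5Y human neuroblastoma cells (1500/well) were treated with compounds for 16 h at 37 °C, then Caspase-Glo 3/7 luminescence was read after 1 h at room temperature. Data normalized to DMSO and 10 uM staurosporine; AC50 from Hill fits.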

[5] = Cellular Toxicity (caspase-3) BJ (AID 658); conditions: BJ fibroblasts, luminescence, normalized: DMSO 0%, staurosporine 100%; series mostly up to 91.7 µM
Summary of the method: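 Caspase-Glo 3/7 luminescence, read 1 hr after reagent at room temperature, in normal BJ fibroblasts exposed 16 hours at 37 °C. AC50 values from Hill-equation concentration-response, scaled between DMSO basal and 10 uM staurosporine as 100%.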

[6] = Cellular Toxicity (caspase-3) N2a (AID 665); conditions: N2a cells, luminescence, normalized: DMSO 0%, 10 µM staurosporine 100%; series mostly up to 92.2 µM;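 also: compound exposure lasted 16 h at 37 °C before readout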
Summary of the method: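 Caspase-3/7 activation measured as luminescence from Caspase-Glo reagent (1 h, room temperature) after 16 h compound exposure of mouse N2a cells. AC50 values from Hill-equation concentration-response, scaled between DMSO and 10 uM staurosporine.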

[7] = Cellular Toxicity (caspase-3) Renal Proximal Tubule (AID 667); conditions: renal proximal tubule cells; series mostly up to 91.7 µM;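 also: cells exposed to compound for 16 hours at 37 °C before detection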
Summary of the method: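 Primary rat proximal tubule cells, 1000/well, 5 h plating at 37 °C, then compound 16 h at 37 °C. Caspase-Glo 3/7 reagent, 1 h RT, luminescence. Normalized to DMSO (basal) and 10 uM staurosporine (100%); Hill-fit AC50.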

[8] = molecular target: Cytochrome P450 3A4 (Homo sapiens) (UniProt P08684); assay: qHTS Assay for Inhibitors and Substrates of Cytochrome P450 3A4 (AID 884); conditions: recombinant CYP3A4, Luciferin-PPXE luminescence; series mostly up to 57.1 µM; also: % is scaled to controls: 0 for no effect and ±100 for the full control effect; nearly all actives have a fitted effect of over 50% in size
Summary of the method: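 Luminescent readout of luciferin produced by CYP3A4 (20 nM) dealkylation of Luciferin-PPXE, 25 uM (its KM). NADPH-driven reaction ran 60 min at RT after 10 min compound preincubation; data scaled to 57 uM ketoconazole as 100% inhibition.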

[9] = MultiTox-Fluor Cytotoxicity Assay - LYMP1-001 - Dead Cells (AID 946); conditions: LYMP1-001 lymphoblastoid cells, dead-cell protease fluorescence; series mostly up to 92.2 µM;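 also: 0% = DMSO and 100% = tetraoctylammonium bromide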
Summary of the method: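 AC50 from Hill fit of concentration-response; data normalized to DMSO (basal) and 15 uM tetraoctylammonium bromide (100%). LYMP1-001 lymphoblastoid cells, 2500/well, 16 hr compound at 37 C; dead-cell protease fluorescence, Ex/Em 485/520.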

[10] = Cell Viability - LYMP1-002 - Assay at 16 hr (AID 948); conditions: LYMP1-002 lymphoblastoid cell viability; series mostly up to 92.2 µM;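 also: 0% = DMSO alone and full effect = 92 µM tetraoctylammonium bromide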
Summary of the method: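 Human lymphoblastoid cells (LYMP1-002), 2500/well, were preincubated 5 hr at 37 C, then exposed to compounds for 16 hr at 37 C in complete medium. Cellular ATP was read by CellTiter-Glo luminescence after 30 min at room temperature; AC50 from Hill fits.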

[11] = MultiTox-Fluor Cytotoxicity Assay - LYMP1-003 - Dead Cells (AID 961); conditions: LYMP1-003 lymphoblastoid cells, dead-cell protease fluorescence; series mostly up to 92.2 µM;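 also: 0% = DMSO and 100% = tetraoctylammonium bromide; nearly all actives have a fitted effect of over 70% in size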
Summary of the method: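 Human lymphoblastoid LYMP1-003 cells (2500/well) were treated with compounds for 16 hr at 37 C in complete medium. Dead-cell protease release was read by bis-AAF-R110 fluorescence (Ex/Em 485/520). AC50 came from Hill fits, normalized to DMSO and 15 uM tetraoctylammonium bromide.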

[12] = Cell Viability - LYMP1-003 - Assay at 24 hr (AID 963); conditions: LYMP1-003 lymphoblastoid cell viability; series mostly up to 92.2 µM;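 also: plate controls were DMSO only for no effect and tetraoctylammonium bromide positive control for full effect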
Summary of the method: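 Concentration-response qHTS: ATP loss measured by CellTiter-Glo luminescence after 24 h compound exposure at 37 C. Cells were LYMP1-003 human lymphoblastoid, 2500 per well. AC50 derived via standard Hill equation modeling.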

[13] = Cell Viability - LYMP2-003 (AID 965); conditions: LYMP2-003 lymphoblastoid cell viability; series mostly up to 92.2 µM;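 also: cells exposed to compounds for 24 h before reading; 0% = DMSO only and full effect = 92 µM tetraoctylammonium bromide; nearly all actives have a fitted effect of over 50% in size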
Summary of the method: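 Human lymphoblastoid cells (2500/well) were pre-incubated 5 hr at 37 C, then exposed to compounds over a concentration range for 24 hr at 37 C. Intracellular ATP was read by CellTiter-Glo luminescence; AC50 came from Hill-equation fits.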

[14] = Cell Viability - LYMP2-015 (AID 971); conditions: LYMP2-015 lymphoblastoid cell viability; series mostly up to 92.2 µM;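 also: 0% = DMSO only and full effect = 92 µM tetraoctylammonium bromide; nearly all actives have a fitted effect of over 55% in size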
Summary of the method: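 Cytotoxicity readout: decrease in intracellular ATP (CellTiter-Glo luminescence) in 2500 LYMP2-015 lymphoblastoid cells/well after 24 h compound exposure at 37 C. Concentration-response data fitted with the standard Hill equation to give AC50.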

[15] = Cell Viability - LYMP1-002 - Assay at 24 hr (AID 993); conditions: LYMP1-002 lymphoblastoid cells viability; series mostly up to 92.2 µM; also: % is scaled to controls: 0 for no effect and ±100 for the full control effect
Summary of the method: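 qHTS cytotoxicity at 24 h: CellTiter-Glo ATP luminescence in lymphoblastoid line LYMP1-002 incubated with compound at 37 °C. Concentration-response modeled with the Hill equation for AC50; tetraoctylammonium bromide served as positive control.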

[16] = Cell Viability - LYMP1-002 - Assay at 40 hr (AID 994); conditions: LYMP1-002 lymphoblastoid cell viability; series mostly up to 92.2 µM;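 also: 0% = DMSO only and full inhibition = 92 µM tetraoctylammonium bromide; nearly all actives have a fitted effect of over 60% in size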
Summary of the method: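 Cytotoxicity was read as loss of cellular ATP (CellTiter-Glo luminescence) after 40 hr compound exposure at 37 C of 2500 LYMP1-002 lymphoblastoid cells per well. Concentration-response data were fitted with the standard Hill equation to give AC50.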

[17] = molecular target: Peroxisome proliferator-activated receptor alpha (Homo sapiens) (UniProt Q07869); assay: qHTS assay for small molecule agonists of the peroxisome proliferator-activated receptor alpha (PPARalpha) signaling pathway (AID 651778); conditions: PathHunter PPARalpha complementation, chemiluminescence, 6 h; active compounds read high; also: % of control where 0% means no effect
Summary of the method: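 Chemiluminescence from complemented enzyme reported PPARalpha activation in cells after 6 hr of compound treatment at 37 C. The detection reagent was incubated for 60 min at room temperature, and compounds were scored as agonists.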

[18] = qHTS assay for cell viability of HEK293 cells (AID 743288); conditions: ATP luminescence (CellTiter-Glo), 18 h, active compounds read low; also: % is scaled to controls: 0 for no effect and ±100 for the full control effect; nearly all actives have a fitted effect of over 50% in size
Summary of the method: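 After 18 h compound exposure at 37 C, parental HEK293 cells (2,000/well) are lysed with CellTiter-Glo and luminescence is read following 30 min at room temperature.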

[19] = qHTS assay for cell viability of the p53RE-bla HCT-116 cell line (AID 743292); conditions: p53RE-bla HCT-116 viability, ATP luminescence, 16 h; series mostly up to 95 µM; also: % is scaled to controls: 0 for no effect and ±100 for the full control effect; nearly all actives have a fitted effect of over 55% in size
Summary of the method: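 Intracellular ATP of p53RE-bla HCT-116 cells measured by luciferase luminescence following 16 h compound incubation at 37 C; DMSO-only wells served as vehicle controls.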

[20] = molecular target: Nuclear receptor subfamily 1 group I member 2 (Rattus norvegicus) (UniProt Q9R1A7); assay: qHTS assay for small molecule activators of the rat pregnane X receptor (rPXR) signaling pathway (AID 651751; call rule not given here; also: 0% is about no effect); conditions: rPXR reporter cells, luciferase (One-Glo), 24 h
Nuclear receptor subfamily 1 group I member 2 (Rattus norvegicus), sequence (Q9R1A7 whole entry, looked up): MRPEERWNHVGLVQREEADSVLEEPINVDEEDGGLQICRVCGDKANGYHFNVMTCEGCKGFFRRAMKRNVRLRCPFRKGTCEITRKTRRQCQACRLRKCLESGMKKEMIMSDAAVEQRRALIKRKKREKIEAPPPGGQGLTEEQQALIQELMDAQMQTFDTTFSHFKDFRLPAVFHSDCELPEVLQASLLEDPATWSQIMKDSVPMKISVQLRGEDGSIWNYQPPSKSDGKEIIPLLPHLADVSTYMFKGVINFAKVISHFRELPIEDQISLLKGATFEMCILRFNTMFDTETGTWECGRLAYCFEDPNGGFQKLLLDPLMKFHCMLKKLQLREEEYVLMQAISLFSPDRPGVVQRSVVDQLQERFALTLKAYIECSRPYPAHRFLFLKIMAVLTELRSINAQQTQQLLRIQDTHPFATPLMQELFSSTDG

Peroxisome proliferator-activated receptor alpha (Homo sapiens), sequence (Q07869 whole entry, looked up): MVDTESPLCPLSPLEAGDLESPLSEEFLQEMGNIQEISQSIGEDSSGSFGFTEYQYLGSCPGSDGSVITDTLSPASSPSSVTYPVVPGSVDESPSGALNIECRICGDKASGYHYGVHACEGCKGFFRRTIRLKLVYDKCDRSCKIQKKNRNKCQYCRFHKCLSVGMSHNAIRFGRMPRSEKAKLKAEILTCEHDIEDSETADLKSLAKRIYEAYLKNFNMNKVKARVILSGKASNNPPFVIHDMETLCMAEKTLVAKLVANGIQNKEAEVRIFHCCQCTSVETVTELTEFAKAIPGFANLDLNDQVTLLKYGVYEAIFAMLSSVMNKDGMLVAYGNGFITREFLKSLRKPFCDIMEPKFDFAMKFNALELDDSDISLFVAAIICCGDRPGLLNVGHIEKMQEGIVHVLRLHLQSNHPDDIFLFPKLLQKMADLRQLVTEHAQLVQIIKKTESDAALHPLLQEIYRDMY
Cytochrome P450 3A4 (Homo sapiens), sequence (P08684 whole entry, looked up): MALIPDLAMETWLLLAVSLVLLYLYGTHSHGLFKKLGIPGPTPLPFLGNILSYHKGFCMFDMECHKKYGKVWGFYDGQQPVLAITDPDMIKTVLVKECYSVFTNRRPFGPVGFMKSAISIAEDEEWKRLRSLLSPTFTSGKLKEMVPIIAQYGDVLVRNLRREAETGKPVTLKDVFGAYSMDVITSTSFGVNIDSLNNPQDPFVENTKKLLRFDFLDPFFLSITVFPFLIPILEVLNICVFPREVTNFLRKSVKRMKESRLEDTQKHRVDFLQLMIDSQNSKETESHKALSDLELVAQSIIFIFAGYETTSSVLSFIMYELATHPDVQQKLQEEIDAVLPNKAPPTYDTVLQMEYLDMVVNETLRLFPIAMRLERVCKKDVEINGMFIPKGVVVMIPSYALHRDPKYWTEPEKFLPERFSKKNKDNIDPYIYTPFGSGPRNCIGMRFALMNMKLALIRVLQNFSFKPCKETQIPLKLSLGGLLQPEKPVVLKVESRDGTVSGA

CCC(Cl)[N+](=O)[O-] (stereo not given)
inactive: Potency [1] > 92 µM | outcome [2] | caspase-3 activation [3] 1.33% | outcome [4] | outcome [5] | outcome [6] | outcome [7] | Potency [8] | outcome [9] | outcome [10] | Potency [11] | outcome [12] | Potency [13] | Potency [14] | Potency [15] | Potency [16] | max response [17] 11.6% | max response [18] -3.51% | Potency [19] | max response [20] -0.428%

C=CC(=O)OCCN(C)C
inactive: Potency [1] > 92 µM | outcome [2] | caspase-3 activation [3] 1.53% | outcome [4] | outcome [5] | outcome [6] | outcome [7] | Potency [8] | outcome [9] | outcome [10] | Potency [11] | outcome [12] | Potency [13] | Potency [14] | Potency [15] | Potency [16] | max response [17] 10.1% | max response [18] -6.86% | Potency [19] | max response [20] 2.48%

Oc1cc(Cl)c(Cl)c(Cl)c1
inactive: caspase-3 activation [3] 14.2% | outcome [4] | outcome [5] | outcome [6] | outcome [7] | outcome [9] | outcome [10] | Potency [11] | outcome [12] | Potency [14] | Potency [15] | Potency [16] | max response [17] -3.78% | max response [18] -15.1% | Potency [19] | max response [20] -2.97%

C=CC#N
inactive: Potency [1] > 92 µM | outcome [2] | caspase-3 activation [3] -0.0463% | outcome [4] | outcome [5] | outcome [6] | outcome [7] | Potency [8] | outcome [9] | outcome [10] | Potency [11] | outcome [12] | Potency [13] | Potency [14] | Potency [15] | Potency [16] | max response [17] -1.02% | max response [18] -18.6% | Potency [19] | max response [20] -2.96%

Cc1cccc(N)c1C
inactive: Potency [1] > 92 µM | outcome [2] | caspase-3 activation [3] 0.961% | outcome [4] | outcome [5] | outcome [6] | outcome [7] | Potency [8] | outcome [9] | outcome [10] | Potency [11] | outcome [12] | Potency [13] | Potency [14] | Potency [15] | max response [17] -1.4% | max response [18] -7.16% | Potency [19] | max response [20] -0.698%

O=Cc1ccc2c(c1)OCO2
inactive: Potency [1] > 92 µM | outcome [2] | caspase-3 activation [3] -0.168% | outcome [4] | outcome [5] | outcome [6] | outcome [7] | Potency [8] | outcome [9] | outcome [10] | Potency [11] | outcome [12] | Potency [13] | Potency [14] | Potency [15] | Potency [16] | max response [17] -6.34% | max response [18] -0.123% | Potency [19] | max response [20] 2.27%

ClCc1ccccn1
inactive: Potency [1] > 92 µM | outcome [2] | caspase-3 activation [3] 1.38% | outcome [4] | outcome [5] | outcome [6] | outcome [7] | Potency [8] | outcome [9] | outcome [10] | Potency [11] | outcome [12] | Potency [13] | Potency [14] | Potency [15] | Potency [16] | max response [17] -1.73% and -0.41% | max response [18] 1.66% and -12.2% | Potency [19] | max response [20] 2.99% and 8.15%

COc1ccccc1N
inactive: Potency [1] > 92 µM | outcome [2] | caspase-3 activation [3] 5.87% | outcome [4] | outcome [5] | outcome [6] | outcome [7] | Potency [8] | outcome [9] | outcome [10] | Potency [11] | outcome [12] | Potency [13] | Potency [14] | Potency [15] | Potency [16] | max response [17] -0.908% | max response [18] -0.892% | Potency [19] | max response [20] 20.9%
